Bioassay records: PubChem, Broad Institute
U2OS ROS induce – raises reactive oxygen species in U2OS cancer cells; U2OS ROS induction, H2DCF-DA fluorescence; ROS induction (% of piperlongumine), % at 10 µM; 46,000 tested, 2% active; AID 624156; in the data active = ROS induction above about 79%, passing the limit was not always enough;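 also: 0% = DMSO vehicle median and 100% = reference compound median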
* hit, by the source's call. The sample as a whole holds a higher share of hits than the screen did.

What do the screens show for `CC(C)(C)CC(=O)NCc1ccccn1`?
U2OS ROS induce: -13

What do the screens show for `O=C(c1ccccc1)N1Cc2ccccc2[C@H]2OC(c3ccc(OCCCO)cc3)=N[C@@]2(CCS(=O)(=O)c2ccccc2)C1=O`?
U2OS ROS induce: 100*

Results for CCC(C)NC(=O)C1CCCN(S(=O)(=O)c2ccc(C)cc2)C1 (stereo unspecified) ?
U2OS ROS induce: -3

Results for Cc1cc(I)ccc1NC(=O)Cn1nc(C)c([N+](=O)[O-])c1C ?
U2OS ROS induce: 6

What do the screens show for `COC(=O)c1cc(NC(=O)CN(c2ccccc2F)S(C)(=O)=O)ccc1Cl`?
U2OS ROS induce: 0

What do the screens show for `CCC(C(=O)N1c2ccccc2Sc2ccc(C(F)(F)F)cc21)N1C(=O)c2ccccc2C1=O` (stereo unspecified)?
U2OS ROS induce: 16

How did CC1CCN(S(=O)(=O)c2ccc(NC(=O)/C=C/c3ccccc3)cc2)CC1 do in these assays?
U2OS ROS induce: 7

How did C[C@@H]1CN([C@H](C)CO)C(=O)c2cccc(NC(=O)c3cnccn3)c2O[C@H]1CN(C)Cc1ccc(Oc2ccccc2)cc1 do in these assays?
U2OS ROS induce: 21

Results for Cc1ccc(NC(=O)Cn2nc(C)c([N+](=O)[O-])c2C)cc1C ?
U2OS ROS induce: 169*

What do the screens show for `C[C@H]1CN([C@@H](C)CO)C(=O)Cc2cc(NC(=O)CCN3CCOCC3)ccc2O[C@H]1CN(C)Cc1ccc(Cl)c(Cl)c1`?
U2OS ROS induce: -3

What do the screens show for `Cc1ccc(S(=O)(=O)N(C)C[C@H]2Oc3ccc(NS(=O)(=O)c4cccs4)cc3CC(=O)N([C@@H](C)CO)C[C@H]2C)cc1`?
U2OS ROS induce: -1

How did COc1ccc(S(=O)(=O)c2c(C(=O)c3ccccc3)cnc3cc(OC)c(OC)cc23)cc1 do in these assays?
U2OS ROS induce: 24

What do the screens show for `C[C@H](CO)N1C[C@H](C)[C@@H](CN(C)Cc2ccc(-c3ccccc3)cc2)Oc2c(NC(=O)c3cnccn3)cccc2C1=O`?
U2OS ROS induce: 45

What do the screens show for `Cc1cc(C(=O)Nc2cccc3c2O[C@@H](CN(C)Cc2ccc(-c4ccccc4)cc2)[C@@H](C)CN([C@H](C)CO)C3=O)n(C)n1`?
U2OS ROS induce: 20

Results for O=C(COc1ccccc1)Nc1cccc(-c2nc3cccnc3s2)c1 ?
U2OS ROS induce: 0

Results for CC1(C)OC(=O)C=C(c2ccc(Cl)cc2)O1 ?
U2OS ROS induce: -6

Results for CCc1cc(C(c2ccc(Cl)cc2)N2CCN(CCO)CC2)c(NC(=O)c2ccccc2)s1 (stereo unspecified) ?
U2OS ROS induce: 89*

How did CCOC(=O)c1sc2nc3n(c(=O)c2c1C)N=C(c1cc2cc(Cl)ccc2oc1=O)CS3 do in these assays?
U2OS ROS induce: -8

Results for C=CCN1C(=O)[C@]2(O[C@H](CCn3cc([C@H](O)c4ccccc4)nn3)[C@@H]([Si](C)(C)c3ccc(OC)cc3)[C@@H]2C)c2ccccc21 ?
U2OS ROS induce: 24

What do the screens show for `C[C@@H]1CN([C@H](C)CO)C(=O)Cc2cc(NC(=O)Cc3ccccc3)ccc2O[C@@H]1CN(C)Cc1ccc(Oc2ccccc2)cc1`?
U2OS ROS induce: 95*

How did CCCc1cc(=O)oc2c(C)c3oc(C)c(C)c3cc12 do in these assays?
U2OS ROS induce: -1

What do the screens show for `CS(=O)(=O)N(Cc1cc2ccccc2[nH]c1=O)c1ccccc1`?
U2OS ROS induce: -10

Results for COc1ccc(NC(=O)N(C)C[C@@H]2OCCCC[C@@H](C)Oc3ccc(NC(=O)Nc4ccc5c(c4)OCO5)cc3C(=O)N([C@H](C)CO)C[C@@H]2C)cc1 ?
U2OS ROS induce: 118*

What do the screens show for `Cc1noc(C)c1NC(=O)Nc1ccc2c(c1)C(=O)N([C@@H](C)CO)C[C@H](C)[C@H](CN(C)C(=O)Nc1c(C)noc1C)O2`?
U2OS ROS induce: -5

Results for COc1ccc(NC(=O)Nc2ccc3c(c2)C(=O)N([C@H](C)CO)C[C@H](C)[C@@H](CN(C)C(=O)Nc2ccc4c(c2)OCO4)OCCCC[C@@H](C)O3)cc1 ?
U2OS ROS induce: 20

Results for Ic1ccc(Nc2nc(Nc3ccccc3)nc(N3CCOCC3)n2)cc1 ?
U2OS ROS induce: 50

How did Cc1ccc(CSCC2COC(c3cccs3)=N2)cc1 (stereo unspecified) do in these assays?
U2OS ROS induce: 0

How did Cc1ccc(S(=O)(=O)Nc2ccc3c(c2)C(=O)N([C@@H](C)CO)C[C@H](C)[C@H](CN(C)C(=O)Nc2ccccc2)O3)cc1 do in these assays?
U2OS ROS induce: 2

How did NC(=O)COc1ccc(Cl)cc1 do in these assays?
U2OS ROS induce: -7

What do the screens show for `N#CCSc1nc2nccnc2c(=O)n1CCc1ccccc1`?
U2OS ROS induce: 29

Results for C[C@@H]1CCCCO[C@@H](CN(C)Cc2ccc(C(F)(F)F)cc2)[C@@H](C)CN([C@H](C)CO)C(=O)c2cc(NC(=O)CCC(F)(F)F)ccc2O1 ?
U2OS ROS induce: 155*

What do the screens show for `COc1ccc(C#Cc2ccc3c(c2)[C@]2(C(=O)N3)[C@H](c3ccc(OCCO)cc3)N3[C@H](c4ccccc4)[C@H](c4ccccc4)OC(=O)[C@H]3[C@@H]2C(=O)N2CCc3cc(OC)c(OC)cc3C2)cc1`?
U2OS ROS induce: 59

What do the screens show for `COCCn1c(-c2ccc(C(C)(C)C)cc2)n[nH]c1=S`?
U2OS ROS induce: 5

What do the screens show for `CC(C(=O)O)(c1ccccc1)c1ccccc1`?
U2OS ROS induce: 0

What do the screens show for `CC(C)NC(=O)N(C)C[C@@H]1Oc2c(NC(=O)Nc3ccc4c(c3)OCO4)cccc2C(=O)N([C@H](C)CO)C[C@@H]1C`?
U2OS ROS induce: 17

How did COc1ccc(-n2c(SCC(=O)c3ccccc3)nnc2-c2ccncc2)cc1 do in these assays?
U2OS ROS induce: 16

How did O=C(O)c1ccc(CNC(=O)c2ccc(NC(=O)c3ccco3)cc2)cc1 do in these assays?
U2OS ROS induce: 99*

Results for COc1ccc(NC(=O)N(C)C[C@H]2Oc3ccc(NC(=O)C4CC4)cc3CC(=O)N([C@H](C)CO)C[C@H]2C)cc1 ?
U2OS ROS induce: -15

What do the screens show for `C[C@H]1CN([C@@H](C)CO)C(=O)Cc2cc(N(C)C)ccc2O[C@@H]1CN(C)Cc1ccc(C(=O)O)cc1`?
U2OS ROS induce: 113*

Results for CCOC(=O)c1cc(Br)ccc1OCc1ccccc1Cl ?
U2OS ROS induce: 2

How did N#Cc1c(N)nc(SCC(=O)c2ccc3ccccc3c2)c(C#N)c1-c1cccc(F)c1 do in these assays?
U2OS ROS induce: 23

What do the screens show for `C[C@@H]1CCCCO[C@H](CN(C)Cc2ccc(C(F)(F)F)cc2)[C@@H](C)CN([C@H](C)CO)C(=O)c2cc(NC(=O)CCC(F)(F)F)ccc2O1`?
U2OS ROS induce: 9

What do the screens show for `O=[N+]([O-])c1ccc(N2CCN(S(=O)(=O)c3ccc(F)cc3)CC2)cc1NCc1ccco1`?
U2OS ROS induce: 27

How did O=C(CCCCCCC(=O)N/N=C\c1cccc(Br)c1)NO do in these assays?
U2OS ROS induce: 10

What do the screens show for `Cc1cc(S(=O)(=O)NCCN2CCOCC2)c(C)cc1Cl`?
U2OS ROS induce: -3

How did O=c1[nH]nc(SCc2nnc(-c3ccc(Cl)cc3)o2)n1C1CCCCC1 do in these assays?
U2OS ROS induce: -1

What do the screens show for `C[C@@H]1CCCCO[C@@H](CN(C)C(=O)c2ccncc2)[C@@H](C)CN([C@H](C)CO)C(=O)c2cc(NC(=O)c3ccncc3)ccc2O1`?
U2OS ROS induce: 21

What do the screens show for `O=C1C2C3C=CC(C3)C2C(=O)N1CCC1=CCCCC1` (stereo unspecified)?
U2OS ROS induce: -1

What do the screens show for `Nc1c(C(=O)NCC2CCCO2)sc2ccc(S(=O)(=O)N3CCCCC3)cc12` (stereo unspecified)?
U2OS ROS induce: -12

Results for CCC(C)OC(=O)CSc1ncnc2sc3c(c12)CCC(C)C3 (stereo unspecified) ?
U2OS ROS induce: -5

How did C=CCN1C(=O)[C@@]2(O[C@@H](CCn3cc(CCO)nn3)[C@H]([Si](C)(C)c3ccc(OC)cc3)[C@H]2C)c2cc(N3C(=O)c4cccc5cccc3c45)ccc21 do in these assays?
U2OS ROS induce: 90*

Results for Cc1cc2nc(SCC(=O)NN)[nH]c2cc1C ?
U2OS ROS induce: -26

How did O=C1Nc2ccc(Br)cc2/C1=C/c1cc2c([nH]1)CCCC2 do in these assays?
U2OS ROS induce: 43
